Here are results for five molecules from PubChem BioAssay.

The structures appear in SMILES notation. Active and inactive are the calls of the source.

Assay [1] in a line: small molecules captured by biotinylated probe aFSTL3 – biochemical, small-molecule microarray, fluorescence 635/667, stem cell growth factor project, primary screen (AID 1064).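 Further: measures binding of the biotinylated anti-FSTL3 antibody to printed compounds.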 The following applies: higher = more signal.
Assay [2] is described as follows: binders from COS7 lysate, DM2A8 probe, primary screen, torsin A project, cell lysate, small-molecule microarray, fluorescence 635/667 (AID 1065). Particulars: higher = more signal, COS7 lysate expressing mutant human TOR1A.
The nature of assay [3]: small molecules captured by biotinylated probe aFGF2 – biochemical, small-molecule microarray, fluorescence 635/667, stem cell growth factor project, primary screen (AID 1067).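 Further: measures binding of biotinylated aFGF2 protein to printed compounds on slides; z-score merges feature fluorescence and signal-to-noise across triplicate slides.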 The following applies: higher = more signal.
The nature of assay [4]: small molecules captured by biotinylated probe aFGF10 – biochemical, small-molecule microarray, fluorescence 635/667, stem cell growth factor project, primary screen (AID 1071).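 Further: score merges 667 nm spot intensity and signal to noise from triplicate slides.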 Particulars: higher = more signal.
Assay [5] has as its target Neurogenic locus notch homolog protein 2 (Homo sapiens) (UniProt Q04721). In words: small molecules binding Notch2 protein – biochemical, small-molecule microarray, 635 nm fluorescence, stem cell growth factors, primary screen (AID 1073). Particulars: higher = more signal.
In assay [6] the target is Pro-neuregulin-1, membrane-bound isoform (Homo sapiens) (UniProt Q02297). In words: small molecules binding neuregulin-1 protein – biochemical, small-molecule microarray, fluorescence 635/667, psychiatric disease protein project, primary screen (AID 1075).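 Further: score combines 667 nm spot fluorescence with signal to noise.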 Particulars: NRG1 binding, 635 nm fluorescence, higher = more signal.
Assay [7] concerns Neuregulin-1 EGF-like domain. In words: small molecules binding NRG1 EGF domain – biochemical, small-molecule microarray, 635 nm fluorescence, primary screen (AID 1081).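 Further: binding of the protein to compounds printed on small-molecule microarray slides.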 The following applies: higher = more signal.
A short description of assay [8]: FRG1 expression reporter modulators in myotubes – cell-based, C2C12 myotubes, firefly/Renilla luciferase, luminescence, FRG1 inhibition for FSHD, primary screen (AID 1084). Particulars: FRG1 promoter luciferase, higher = more signal, called active from +8 up or from −8 down.
Assay [9] can be described thus: small molecules captured by biotinylated probe aFST – biochemical, small-molecule microarray, fluorescence 635/667, stem cell growth factor project, primary screen (AID 1086).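 Further: score merges 667 nm fluorescence with signal-to-noise of each printed compound spot.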 The following applies: higher = more signal.
Assay [10] in a line: binders of probe aHhip on microarray, primary screen, stem cell growth factor project, biochemical, small-molecule microarray, fluorescence 635/667 (AID 1087).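 Further: score merges spot fluorescence at 667nm with spot signal to noise ratio.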 The following applies: higher = more signal.
The test system of assay [11] is PRMT1 (protein arginine N-methyltransferase 1). In words: small molecules binding arginine methyltransferase PRMT1 – biochemical, small-molecule microarray, 635 nm fluorescence, primary screen (AID 1088).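 Further: binding of Prmt1 protein to compounds spotted on small-molecule microarray slides.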 Particulars: higher = more signal.
The nature of assay [12]: growth effects on S. cerevisiae YJM789 – YJM789 clinical isolate, OD600, 24 h, basal, primary screen (AID 1089).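 Further: growth of clinical yeast isolate S. cerevisiae YJM 789 seeded 1000 cells per well; test concentration not given here.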 Particulars: higher = more signal, called active from +8 up or from −8 down.
A short description of assay [13]: S. pombe growth modifiers, basal conditions – strain 972, OD600, 24 h, no modulator, primary screen (AID 1090).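 Further: basal condition with compound alone and no growth modifier present; test concentration not given here.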 Particulars: S. pombe 972 growth, higher = more signal, called active from +8 up or from −8 down.
The nature of assay [14]: budding yeast growth modifiers under rapamycin – strain BY4716, OD600, 96 h, primary screen (AID 1091). Further: test concentration not given here. The following applies: S. cerevisiae BY4716 + rapamycin, higher = more signal, called active from +8 up or from −8 down.
Assay [15] concerns the target Torsin-1A-interacting protein 2 (Homo sapiens) (UniProt Q8NFQ8). In words: small molecules binding lysate-expressed LULL1 – cell lysate, human LULL1 lysate, 635/667 nm fluorescence, primary screen (AID 1092).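 Further: score merges per-feature 667 nm fluorescence with signal-to-noise.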 The following applies: small-molecule microarray, hLULL1 lysate binding, 635 nm fluorescence; higher = more signal.
Assay [16] is described as follows: optical density change of DRC41 E. coli – strain DRC41, OD650, 24 h, E. coli filamentation project, primary screen (AID 1093).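 Further: MC1000 strain lacking acrAB efflux and sulA so SOS filamentation is blocked; test concentration not given here.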 Particulars: E. coli DRC41 growth, higher = more signal, called active from +8 up or from −8 down.
A short description of assay [17]: probe aLefty2 binding to arrayed compounds – biochemical, biotinylated probe, 635/667 nm fluorescence, primary screen (AID 1094).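 Further: score merges spot fluorescence near 667 nm with spot signal-to-noise ratio.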 Particulars: small-molecule microarray, higher = more signal.
Assay [18] concerns Noggin (protein binding on small-molecule microarray). In words: small molecules binding Noggin protein – biochemical, 635/667 nm fluorescence, primary screen (AID 1095).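 Further: score merges 667 nm feature fluorescence with signal to noise over triplicate slides.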 Particulars: 635 nm fluorescence, higher = more signal.
In assay [19] the target is Neurogenic locus notch homolog protein 3 (Homo sapiens) (UniProt Q9UM47). In words: small molecules binding NOTCH3 protein – biochemical, 635/667 nm fluorescence, primary screen (AID 1096). The following applies: small-molecule microarray, 635 nm fluorescence, higher = more signal.
A short description of assay [20]: probe aEGFR binding to arrayed compounds – biochemical, biotinylated probe, 635/667 nm fluorescence, primary screen (AID 1097).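 Further: probe is a biotinylated anti-EGFR antibody binding compounds printed on slides; score combines fluorescence near 667 nm and signal to noise of each spot.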 Particulars: small-molecule microarray, higher = more signal.

Chain of Pro-neuregulin-1, membrane-bound isoform (Homo sapiens) (Q02297 whole entry, looked up, the tested form may be a part, canonical isoform): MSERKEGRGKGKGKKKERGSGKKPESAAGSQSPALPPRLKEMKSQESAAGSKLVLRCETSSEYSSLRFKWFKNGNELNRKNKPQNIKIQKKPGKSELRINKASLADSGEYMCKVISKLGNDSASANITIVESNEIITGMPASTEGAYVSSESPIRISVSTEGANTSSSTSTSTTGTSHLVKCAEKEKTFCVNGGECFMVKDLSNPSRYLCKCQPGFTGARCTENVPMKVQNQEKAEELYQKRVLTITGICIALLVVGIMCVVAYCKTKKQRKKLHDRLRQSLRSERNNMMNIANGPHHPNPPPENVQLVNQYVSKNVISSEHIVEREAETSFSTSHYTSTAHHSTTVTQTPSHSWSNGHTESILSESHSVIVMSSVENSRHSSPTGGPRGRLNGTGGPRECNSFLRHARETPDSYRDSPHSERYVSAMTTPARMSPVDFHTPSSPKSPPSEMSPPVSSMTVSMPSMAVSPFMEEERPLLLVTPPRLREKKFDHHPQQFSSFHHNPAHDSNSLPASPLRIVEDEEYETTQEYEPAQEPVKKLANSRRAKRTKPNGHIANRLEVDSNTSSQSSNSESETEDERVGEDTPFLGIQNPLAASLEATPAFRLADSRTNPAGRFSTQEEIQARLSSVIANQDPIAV
Chain of Neurogenic locus notch homolog protein 3 (Homo sapiens) (Q9UM47 whole entry, looked up): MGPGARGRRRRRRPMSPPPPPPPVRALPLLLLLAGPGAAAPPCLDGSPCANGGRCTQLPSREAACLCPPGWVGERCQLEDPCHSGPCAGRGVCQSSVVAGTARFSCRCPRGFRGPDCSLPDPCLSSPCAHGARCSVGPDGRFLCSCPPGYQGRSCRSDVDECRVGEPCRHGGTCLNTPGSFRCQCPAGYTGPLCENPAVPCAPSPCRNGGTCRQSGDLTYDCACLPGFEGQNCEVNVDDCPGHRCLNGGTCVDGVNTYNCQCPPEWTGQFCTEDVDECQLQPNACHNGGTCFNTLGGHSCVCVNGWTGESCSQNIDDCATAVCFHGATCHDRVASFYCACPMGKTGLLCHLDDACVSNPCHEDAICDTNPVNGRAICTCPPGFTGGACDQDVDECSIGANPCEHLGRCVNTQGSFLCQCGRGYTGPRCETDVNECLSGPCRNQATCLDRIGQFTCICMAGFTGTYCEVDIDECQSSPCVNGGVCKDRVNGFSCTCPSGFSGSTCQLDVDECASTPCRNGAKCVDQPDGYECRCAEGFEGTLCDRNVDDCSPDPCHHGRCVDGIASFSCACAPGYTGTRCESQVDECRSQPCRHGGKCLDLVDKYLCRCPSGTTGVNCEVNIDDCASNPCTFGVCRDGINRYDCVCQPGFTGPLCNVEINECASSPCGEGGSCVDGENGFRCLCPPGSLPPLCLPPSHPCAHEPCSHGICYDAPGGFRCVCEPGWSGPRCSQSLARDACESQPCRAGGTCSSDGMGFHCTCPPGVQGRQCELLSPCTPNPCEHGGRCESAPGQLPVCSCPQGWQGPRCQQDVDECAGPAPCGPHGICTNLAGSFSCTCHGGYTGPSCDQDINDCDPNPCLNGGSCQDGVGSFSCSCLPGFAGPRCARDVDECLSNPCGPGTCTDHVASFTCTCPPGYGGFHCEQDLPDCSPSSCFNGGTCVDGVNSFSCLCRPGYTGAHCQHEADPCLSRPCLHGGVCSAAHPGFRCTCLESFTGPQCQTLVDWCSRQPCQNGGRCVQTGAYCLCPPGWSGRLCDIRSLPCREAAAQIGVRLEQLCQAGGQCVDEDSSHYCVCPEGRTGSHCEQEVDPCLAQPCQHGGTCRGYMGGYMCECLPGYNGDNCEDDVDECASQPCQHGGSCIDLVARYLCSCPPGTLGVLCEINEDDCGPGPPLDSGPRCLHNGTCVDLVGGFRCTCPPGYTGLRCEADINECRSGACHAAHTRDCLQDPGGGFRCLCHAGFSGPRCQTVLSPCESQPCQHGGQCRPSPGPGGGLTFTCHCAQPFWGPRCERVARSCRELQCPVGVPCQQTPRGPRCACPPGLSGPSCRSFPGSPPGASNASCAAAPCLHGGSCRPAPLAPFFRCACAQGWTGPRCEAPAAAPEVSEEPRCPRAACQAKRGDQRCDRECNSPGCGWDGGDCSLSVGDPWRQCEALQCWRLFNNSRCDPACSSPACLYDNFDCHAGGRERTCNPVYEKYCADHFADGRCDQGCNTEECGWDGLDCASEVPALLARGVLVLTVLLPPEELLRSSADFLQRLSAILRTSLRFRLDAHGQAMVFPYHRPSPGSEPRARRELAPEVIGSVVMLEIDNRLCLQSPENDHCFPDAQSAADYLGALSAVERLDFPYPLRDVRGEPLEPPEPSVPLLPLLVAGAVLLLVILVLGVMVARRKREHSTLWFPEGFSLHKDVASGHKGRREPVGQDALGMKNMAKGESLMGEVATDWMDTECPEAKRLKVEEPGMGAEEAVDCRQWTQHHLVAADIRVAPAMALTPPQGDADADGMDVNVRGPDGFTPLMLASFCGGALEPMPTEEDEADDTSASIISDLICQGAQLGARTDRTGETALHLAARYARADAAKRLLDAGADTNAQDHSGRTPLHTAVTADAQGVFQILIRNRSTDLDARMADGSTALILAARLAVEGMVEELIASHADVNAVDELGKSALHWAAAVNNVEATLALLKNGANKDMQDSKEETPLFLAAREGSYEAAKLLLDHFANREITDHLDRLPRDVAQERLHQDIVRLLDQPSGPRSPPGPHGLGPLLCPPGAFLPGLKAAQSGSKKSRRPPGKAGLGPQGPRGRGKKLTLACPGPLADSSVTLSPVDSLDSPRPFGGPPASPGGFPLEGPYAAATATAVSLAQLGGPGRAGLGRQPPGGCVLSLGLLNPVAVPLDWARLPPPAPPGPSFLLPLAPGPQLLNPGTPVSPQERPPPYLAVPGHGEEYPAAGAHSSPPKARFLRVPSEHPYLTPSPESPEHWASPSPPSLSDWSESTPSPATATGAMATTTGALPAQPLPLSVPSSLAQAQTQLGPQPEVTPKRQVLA
Chain of Torsin-1A-interacting protein 2 (Homo sapiens) (Q8NFQ8 whole entry, looked up): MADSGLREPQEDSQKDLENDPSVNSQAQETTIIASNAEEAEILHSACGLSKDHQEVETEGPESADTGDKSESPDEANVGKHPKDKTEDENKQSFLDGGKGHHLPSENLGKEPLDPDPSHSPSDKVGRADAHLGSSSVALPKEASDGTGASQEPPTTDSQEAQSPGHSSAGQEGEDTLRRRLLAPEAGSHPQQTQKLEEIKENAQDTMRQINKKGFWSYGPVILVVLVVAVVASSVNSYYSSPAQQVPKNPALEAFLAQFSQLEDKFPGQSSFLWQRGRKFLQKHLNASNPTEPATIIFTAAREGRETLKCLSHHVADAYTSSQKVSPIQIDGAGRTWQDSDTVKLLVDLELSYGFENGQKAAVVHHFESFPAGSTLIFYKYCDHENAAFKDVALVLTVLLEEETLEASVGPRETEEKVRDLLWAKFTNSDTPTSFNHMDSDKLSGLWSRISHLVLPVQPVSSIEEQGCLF

With `CC(C)[Si]1(C(C)C)O[C@@H](c2ccccc2)c2cc(C3CC3)nc(-c3ccccc3)c21`, the composite z-score was -0.324 in assay [1]; -0.598 in [2]; -0.0494 in assay [3]; -0.0526 in assay [4]; 0.0397 in assay [5]; -0.234 in [6]. Moreover, the composite z-score in assay [7] was -0.717; in assay [9], -0.0973; in assay [10] it was 0.0274; in assay [11], 0.0587; in assay [15], -0.332; in assay [17], -0.34. The values for the composite z-score in assay [18], in assay [19] and in assay [20] were -0.207, 0.492 and -0.0304, respectively. The z-score in assay [8] is 0.178 (inactive); in [12], -0.443 (inactive); in assay [13], -5.5 (inactive); in [14], -0.215 (inactive); in assay [16], -0.867 (inactive).
Consider `O=C1[C@H]2[C@H]3[C@H](O)[C@H](O)CC(=NO[C@@H]4O[C@H](CO)[C@@H](O)[C@H](O)[C@H]4O)[C@H]3CC[C@H]2C(=O)N1Cc1ccc2c(c1)OCO2`, for which the composite z-score is 0.606 in assay [1]; 1.53 in assay [2]; -0.104 in [3]; -0.103 in [4]; -0.475 in assay [5]; 0.266 in assay [6]. Besides, the composite z-score was 0.592 in assay [7]; 0.319 in assay [9]; -0.132 in assay [10]; 0.661 in [11]; 2.14 in assay [15]; 0.0835 in [17]. In addition, the composite z-score in assay [18] is -0.246; in [19], -0.133; in assay [20], -0.17. Moreover, the z-score was -0.0585 (inactive) in assay [8]; 0.827 (inactive) in assay [12]; 0.918 (inactive) in [13]; -0.297 (inactive) in assay [14]; 0.529 (inactive) in assay [16].
For the molecule `COc1ccc(OC[C@H]2Cc3c(-c4ccccc4)nc4c(c3CO2)CN(CCOc2ccccc2)CC4)cc1`, the composite z-score was -0.133 in [1]; 0.228 in assay [2]; -0.172 in assay [3]; 0.79 in assay [4]; 1.16 in assay [5]; 0.679 in assay [6]. For the same molecule, the composite z-score in assay [7] was 1.11; in assay [9], 0.491; in [10] it was -0.0618; in [11], 1.53; in assay [15], 1.32; in assay [17], 0.0534. For the same molecule, the composite z-score in assay [18] is 0.476; in assay [19], 1.1; in assay [20] it was 0.03. In addition, the z-score in [8] is 0.114 (inactive); in [12], -0.721 (inactive); in assay [13], -2.44 (inactive); in assay [14], -0.42 (inactive); in assay [16], 0.258 (inactive).
As to `CC(CCN1CCc2nc(-c3ccccc3)c(-c3ccccc3)cc2C1)=NO[C@@H](C)c1cn([C@H](CO)Cc2ccccc2)nn1`, the composite z-score was -0.261 in assay [1]; 0.608 in assay [2]; -0.143 in assay [3]; -0.0983 in assay [4]; -0.674 in assay [5]; 0.424 in assay [6]. The composite z-score in assay [7] is 0.124; in assay [9] it was 0.0854; in [10], -0.189; in assay [11], 0.747; in assay [15], 0.272; in [17], -0.037. Also, the composite z-score in [18] was 0.549; in assay [19] it was -0.474; in assay [20] it was -0.0172. In addition, the z-score in assay [8] is -0.54 (inactive); in assay [12], -2.46 (inactive); in assay [13], -2.24 (inactive); in assay [14], -4.45 (inactive); in assay [16], -0.966 (inactive).
In the case of `CCN1C(=O)[C@H]2[C@H]3[C@H](O)[C@H](O)CC(=NOCC=C(C)CCC=C(C)C)[C@H]3CC[C@H]2C1=O`, the composite z-score in assay [1] is -0.968; in [2] it was 0.689; in assay [3], -0.117; in assay [4] it was 0.923; in [5], 0.698; in assay [6], 0.65. Also, the composite z-score is 1.07 in assay [7]; 0.617 in [9]; 0.183 in assay [10]; 1.56 in assay [11]; 1.52 in [15]; -0.0355 in assay [17]. Also, the results for the composite z-score in [18], in assay [19] and in assay [20] were 1.32, 1.13 and 0.186, respectively. Moreover, the z-score in assay [8] was -0.454 (inactive); in [12] it was -0.541 (inactive); in assay [13] it was 0.0853 (inactive); in assay [14] it was -1.11 (inactive); in [16] it was 0.707 (inactive).
